# A selection: hits, their analogues and other compounds. The true share with any hit is near 13%.
# FMDV inh: foot and mouth disease virus antiviral activity. AID 1159524. FMDV antiviral cell-based qHTS. 1.2% of 410,000 active. Potency, µM (top dose mostly 57.9 µM), for the others: top-dose activity change, negative = inhibition, hits mostly inhibitors; calls by dose curve; tested in HEK293T cells; note: read-out not given here; potency is the fitted concentration of half-maximal effect; % is set by controls: 0 for no effect and ±100 for the full control effect; nearly all actives have a fitted effect of over 45% in size
# MARV entry inh: inhibitors of Marburg virus binding or cell entry; Potency, µM (titrated, usually from 37.8 µM), for the others: at the top dose activity change, negative = inhibition, usual class: inhibitors; Marburg virus pseudotyped entry inhibition, cell reporter; 1.8% of 300,000 active; calls by dose curve; tested in HEK293 cells; note: potency is the fitted concentration of half-maximal effect; % is set by controls: 0 for no effect and ±100 for the full control effect
# HCV inhibitor: blocks hepatitis C virus; Huh7.5.1 HCVcc-Cre infection, luciferase reporter, 44 h; Potency, µM (highest dose often 41.8 µM), inactives show top-dose activity change, negative = inhibition, actives largely listed as inhibitors; 3.4% of 340,000 active; active = well fitted inhibition curve with a large enough effect; inconclusive = small, poorly fitted or top-dose-only effect, or another doubt; inactive = no such curve, though single readings can be large or run the other way; note: potency is the fitted concentration of half-maximal effect; % is set by controls: 0 for no effect and ±100 for the full control effect
#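 Luciferase read-out (15 sec integration) after a 15 min room-temperature substrate step quantifies HCVcc-Cre infection. Cells, 1,000 per well, had compound added 4 h post-plating, then virus at ~0.5 moi, and were cultured 44 h.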
# Lassa entry inh: Lassa virus entry inhibition; Lassa virus pseudotype entry inhibition, cell reporter; Potency, µM (titrated, usually from 37.9 µM), for inactives: at the top dose activity change, negative = inhibition, usual class: inhibitors; 1.2% of 300,000 active; calls by dose curve; tested in HEK293 cells; note: potency is the fitted concentration of half-maximal effect; % is set by controls: 0 for no effect and ±100 for the full control effect; nearly all actives have a fitted effect of over 50% in size
# Shiga toxin inh: blocks Shiga toxin action in Vero cells. Vero cells, Shiga toxin protein synthesis inhibition reporter. inhibition, % at 38.7 µM. 9.2% of 290,000 active. AID 2315; in the data active = inhibition mostly above about 28%, no sharp cut-off; inactive = mostly below about 43%; note: 0% is about no effect
# Cycloheximide cs: counter-screen for Shiga toxin inhibitors: cycloheximide protein synthesis inhibition; cell reporter, cycloheximide protein synthesis inhibition counterscreen; max response, %; 12% of 300,000 active; AID 2314; in the data active = max response mostly above about 13%, no sharp cut-off; inactive = mostly below about 14%; note: read at 38.3 µM for the half of the compounds with a filed dose; 0% is about no effect
# Active calls of the source: *; ? = inconclusive; . = no result given; ! = a repeat was not active; [ ] = another dose, or the depositor's remark.
SMILES,FMDV inh,MARV entry inh,HCV inhibitor,Lassa entry inh,Shiga toxin inh,Cycloheximide cs
Cn1cc(C(=O)c2ccc(Cl)cc2Cl)cc1C(=O)N/N=C(\N)COc1ccc(F)cc1,?,?,10µM*,?,-4,9
COc1ccc(-c2nc3c4c(ncn3n2)-c2ccccc2CC42CCCC2)cc1,32µM*,10%,?,0%,-3,-2
CC(=O)NC(c1ccc(N(C)C)cc1)c1cc(Cl)c2cccnc2c1O (stereo not given),-24%,.,.,.,.,.
O=C(Cc1ccc(Br)cc1)N1CCN(Cc2ccccc2)CC1,16%,?,15%,?,21,18*
COCc1nc2oc3ccc(C)cc3c(=O)c2cc1C(=O)OC,-10%,?,-8%,?,42,23*
O=C(O)c1ccc(N/N=C/c2c[nH]c3ccccc23)cc1,6.3µM*,.,13%,.,2,9
CSc1ccccc1OCc1cc(C(=O)N(C)C2CCCc3ccccc32)no1 (stereo not given),44%,.,?,.,50*,35
CCC(=O)N1CCN(c2ccc(NC(=O)c3cc4ccccc4o3)cc2)CC1,?,-10%,?,-12%,42,16*
Nc1ccccc1SC1CC(=O)N(c2ccc(Cl)c(Cl)c2)C1=O (stereo not given),-25%,.,?,.,-10,-2
CN=C1SC(CC(=O)Nc2sc(C)c(C)c2C(=O)OC)C(=O)N1C (stereo not given),.,-25%,?,-21%,2,-3
Cc1ccc(NC(=O)CC2CCCC2)c(Br)c1,38%,?,-14%,29%,93*,42*
C/C(=N\NC(=O)c1ccc(F)cc1)c1cccc(NC(=O)c2ccco2)c1,6%,-1%,?,-11%,64,14
COc1ccc(N2CC(C(=O)Nc3ccc(S(=O)(=O)Nc4nc(C)cc(C)n4)cc3)CC2=O)cc1 (stereo not given),.,16%,7%,-16%,-13,6
Cn1c(/C=C/c2ccc(Cl)cc2Cl)c([N+](=O)[O-])c(=O)n(C)c1=O,32µM*,.,?,.,-4,-1
CCCc1cc(C(=O)NCc2cccnc2)no1,24%,.,12%,.,1,-1
O=C(NC(=O)N1CCN(c2cccc(Cl)c2)CC1)c1ccc(Cl)cc1,4%,?,-20%,-1%,18,9
Cc1cc(N2CCN(C(=O)c3ccco3)CC2)n2nc(C)c(-c3ccccc3)c2n1,?,-19%,3.5µM*!,-8%,3,11
CN(C)c1ccc(N=Nc2ccccc2C(=O)OCC(=O)N2CCCCCC2)cc1,28%,-6%,3%,7%,56*,28*
CC1CCc2nn(CC(=O)N3CCc4ccccc43)cc2C1 (stereo not given),24%,.,12%,.,-4,-4
O=C(NC1CCCC1)c1cc(COc2ccc3ncccc3c2)on1,?,.,3.5µM*,.,-8,-3
COc1cccc(CNc2nccs2)c1O,0%,-9%,25%,1%,.,24*
O=C(NCc1ccccc1C(F)(F)F)C1CC(O)CN1C(=O)Nc1ccccc1 (stereo not given),8%,.,6%,.,.,-2
COc1ccc(C2c3c(ncn(CCCO)c3=N)Oc3ccc4ccccc4c32)cc1OC (stereo not given),-15%,8%[46.1 µM],?,?,-9,1
Cc1nc2c(n1C1CCCCC1)C(=O)c1ccccc1C2=O,-7%,15%,-12%,-1%,20,-3
COc1ccc(NC(=O)c2c(C)nn(-c3ccccc3)c2Cl)cc1,48%,?,-19%,?,.,16*
SMILES,FMDV inh,MARV entry inh,HCV inhibitor,Lassa entry inh,Shiga toxin inh,Cycloheximide cs
Cc1ccc(CNCc2c(C(=O)O)n(Cc3ccc(C)cc3)c3cc(C)ccc23)cc1,-16%,.,.,?,.,.
COC(=O)[C@@H]1C[C@]2(Br)c3ccccc3N(S(=O)(=O)c3ccccc3)[C@@H]2N1C(=O)OC,-15%,.,1%,.,.,.
CCCSc1ccc(C(=O)Nc2ccc(Cl)cc2)cn1,-4%,?,-24%,?,43,28*
CCOc1ccc2oc(C(=O)Nc3ccc(C)cn3)c(C)c2c1,49%,.,.,.,.,.
CCCc1cc(=O)n2[nH]c(-c3ccc(Br)cc3)cc2n1,-9%,?,8%,-3%,14*,38*
COC(=O)c1sc(NC(=O)CSc2nnc(Cn3nnc4ccccc43)n2C)nc1C,-19%,-21%,?,8%,-11,-1
COc1ccc(NS(=O)(=O)c2cccc(C(=O)N/N=C(/C)c3ccc(-n4ccnc4)cc3)c2)cc1,-14%,11%[46.1 µM],-5%,28%[46.1 µM],.,.
O=c1c2cc(N3CCOCC3)ccc2[nH]c(=S)n1CCCN1CCCCCC1,-12%,18µM*,?,-2%,-7,-3
Cc1ccc2oc(=O)n(CCCOc3ccc(Cl)cc3)c2c1,-11%,?,.,26%[46.1 µM],.,.
COn1c(-c2ccc(Cl)cc2)nc2ncccc21,1%,.,0%,.,60*,49*
CC(/C=N/NC(=O)CNc1n[nH]c(=O)[nH]c1=O)c1ccccc1 (stereo not given),-3%,.,11%,.,-3,-1
CCN(CC)CCSc1nnc2c3ccccc3n(Cc3ccccc3)c2n1,-30%,.,11µM*,.,-3,6
Cc1ccc(/C=C(\C#N)C(=O)NCC2CCCO2)o1 (stereo not given),30%,18%,3%,10%,30,1
COc1cc(C(=O)Oc2cccc(Nc3ncnc4ccccc34)c2)cc(OC)c1OC,.,?,25µM*,?,16,8
CCC(NC(=O)Nc1cc(OC)c(OC)c(OC)c1)(C(F)(F)F)C(F)(F)F,-7%,-9%,-10%,-24%,-18,-2
CCc1nn2c(=O)cc(COc3ccc(NC(=O)c4ccco4)cc3)nc2s1,15%,.,-10%,.,-6,-2
O=S(=O)(NC1CC1)c1ccccc1,2%,.,14%,.,-10,-2
Cc1ccccc1-c1noc(CSc2nnc(-c3ccncc3)n2-c2ccc(F)cc2)n1,-24%,.,.,2%[46.1 µM],.,.
O=c1ccc(=O)n2n1CC(O)C2,-1%,-27%,4%,-5%,16,-5
CCc1ccc(NC(=S)N(CCCN2CCOCC2)Cc2ccccn2)cc1,11%,2%,-6%,9%,31*,39*
NS(=O)(=O)c1ccc(CCNc2ncnc3c2c(-c2ccccc2)cn3-c2ccc(F)cc2)cc1,16µM*,?,11µM*,?,10,-3
CNC(=S)N/N=C/c1cc(C)n(-c2ccc(Cl)c(Cl)c2)c1C,0%,?,?,?,52,22*
Cc1nc2c([nH]c3ccccc32)c(=O)n1N,5%,-6%[46.1 µM],17%,0%,88,28*
Cc1ccc(C(=O)OCC(=O)Nc2c(Cl)cc(S(N)(=O)=O)cc2Cl)o1,-19%,.,7%,.,-3,-2
